# Screening data from PubChem BioAssay.
# ELG1 repair inh: blocks ELG1-dependent DNA repair in HEK293T cells; HEK293T ELG1-luciferase reporter, luminescence, 16 h; DNA damage induced by 5-fluorouridine; Potency, µM (series often up to 46.1 µM), without a hit: at the highest dose activity change, negative = inhibition, hits mostly inhibitors; 330,000 tested, 2.3% active; AID 504467; further: on the % scale 0 is the no-effect control and ±100 the full control effect; nearly all actives have a fitted effect of over 55% in size
#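 Quantitative HTS, concentration-response format. 2,000 cells/well co-treated with 5-fluorouridine and compound, 16 hr in 5% CO2 at 37 °C; ONE-Glo luminescence read after 30 min.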
# p53 reactivation: restores transcriptional activity of mutant p53; AID 504706; 320,000 tested, 0.063% active; H1299 p53-A138V BP100-luciferase reporter, luminescence, 24 h; Potency, µM (titrated, usually from 92.2 µM), inactives show at the highest dose activity change, positive = activation, actives largely listed as activators; further: % of control where 0% means no effect; nearly all actives have a fitted effect of over 45% in size
#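 H1299 (p53-null), stable ts p53-A138V + BP100-Luc; 1000 cells/well, Opti-MEM/10% FBS; cpd 4 pt, 1:5; 24 h, 37 deg C, 5% CO2; detection reagent 10 min RT; luminescence.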
# AT treatment: potential ataxia-telangiectasia treatments restoring KAP-1 phosphorylation. 320,000 tested, 0.19% active. Potency, µM (top dose mostly 57.5 µM), without a hit: at the top dose activation, actives largely listed as activators. F2112 A-T fibroblasts, KAP-1 phosphorylation AlphaLISA; neocarzinostatin DNA damage 30 min before lysis; further: % of control where 0% means no effect; nearly all actives have a fitted effect of over 45% in size
#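 hTERT-immortalized A-T patient fibroblasts (F2112), 500 cells/well in OPTI-MEM, 1% FBS, got compounds for 60 min, then NCS for 30 min at 37C. Lysates were then assayed for phospho-KAP-1 by AlphaLISA (anti-pKAP1 donor, anti-KAP1 acceptor beads), 6 hr at 25C.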
# SW480 rerep: DNA re-replication induction in SW480 cells | SW480 DNA re-replication, Hoechst DNA content imaging, 48 h | Potency, µM (top dose mostly 46.1 µM), without a hit: top-dose re-replication activation, hits mostly activators | 340,000 tested, 1.8% active | AID 624297; further: % of control where 0% means no effect; nearly all actives have a fitted effect of over 55% in size
#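 Quantitative HTS format with DMSO vehicle controls; 48 hr drug incubation at 37 C, then 40 min Hoechst staining and scanning imager measurement at 405 nm excitation.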
# ELG1 genotox: genotoxicity induction in ELG1-luciferase HEK293T cells; HEK293T ELG1-luciferase reporter, luminescence, 16 h; Potency, µM (titrated, usually from 46 µM), inactives show at the top dose activity change, positive = activation, actives largely listed as activators; 330,000 tested, 1.3% active; AID 504466; further: % of control where 0% means no effect; nearly all actives have a fitted effect of over 60% in size
#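 Reporter readout depends on ELG1 protein level, which increases with genetic stress. After 16 hr compound exposure at 37 °C, luciferase activity was quantified using ONE-Glo.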
# MCF10A rereplic: induces DNA re-replication in MCF 10a normal breast cells | MCF 10A DNA re-replication, Hoechst nuclear intensity, 48 h | Potency, µM (series often up to 46.1 µM), for the others: top-dose activity, positive = re-replication, most hits filed as activators | 350,000 tested, 2.9% active | AID 624296; further: % of control where 0% means no effect; nearly all actives have a fitted effect of over 50% in size
# An asterisk follows results filed as active; ? = inconclusive; · = no result shown; [ ] = another dose, or the depositor's remark. The list is not random: actives were taken first. Their share in the collection is about 7.1%. The call rests on the fitted dose curve; in most records, active means well fitted curve in the direction sought with a large enough effect; inconclusive means small, poorly fitted or top-dose-only effect, or another doubt; inactive means no such curve, though single readings can be large; an effect the other way counts as inactive or inconclusive. Potency means the concentration at half of the fitted maximal effect.
SMILES,ELG1 repair inh,p53 reactivation,AT treatment,SW480 rerep,ELG1 genotox,MCF10A rereplic
CCCCCCc1cc2cc(C(N)=O)c(=N)oc2cc1O,?,4.6%,·,·,-7.5%,·
CC(C)NCC(O)Cn1c2c(c3ccccc31)CCc1c-2cnn1-c1ccccc1 (stereo not given),?,-24.8%,4.5%,20.7%,0.0%,18.4µM*
Cc1ccc(C2=N/C(=C\c3ccc(F)cc3)C(=O)N2)cc1,?,28.2%,5.8%,14.6µM*,13.2%,?
CCOC(=O)N1CCN(C(=O)c2ccc3nc(-c4ccccc4)c(-c4ccccc4)nc3c2)CC1,23.1µM*,2.4%,9.3%,0.2%,-10.4%,14.8%
Cc1ccc(S(=O)(=O)Nc2cccc(S(=O)(=O)N3CCCC3)c2)cc1C,-6.5%,0.3%,2.2%,-3.6%,0.1%,?
CC#Cc1cc2c(cc1O)CCC1C2CCC2(C)C(O)CCC12 (stereo not given),·,·,·,9.2µM*,·,8.2µM*
COc1cc(NC(=O)c2c(F)c(F)c(OC)c(F)c2F)ccc1NC(=O)c1cccs1,-21.8%,-2.1%,14.0%,19.1%,-3.6%,17.0%
Cn1ncc([N+](=O)[O-])c1C(=O)Nc1ccc(C2CCCCC2)cc1,-1.1%,?,3.2%,11.6µM*,2.8%,-3.0%
C/C(=N/OCC(=O)Nc1ccccc1)c1cccs1,?,14.5%,4.1%,-5.4%,?,-1.2%
O=C(Cc1ccccn1)c1ccc(F)cc1,?,?,1.5%,6.8%,11.8%,12.5%
Oc1cc(-c2ccncc2)cc2cccnc12,16.4µM*,?,-7.7%,-6.4%,-8.0%,?
O=C(Nc1ccccn1)c1ccccc1,·,·,·,-29.1%,·,-27.3%
O=C(COc1cccc(-n2cnnn2)c1)Nc1ccc([N+](=O)[O-])cc1,-3.3%,-1.2%,-0.8%,0.6%,-3.7%,14.4%
COc1cc(/C=N/NC(=O)c2cc(-c3ccccc3)nc3ccccc23)ccc1O,?,7.1%,-5.7%,0.4%,-5.6%,15.9%
COc1cc(OC)nc(Oc2ccccc2C=O)n1,·,·,·,2.8%,·,16.4µM*
O=C(CN1C(=O)NC2(CCCC2)C1=O)N1CCN(c2ccccc2Cl)CC1,?,3.0%,-10.3%,-16.2%,?,0.2%
O=C(Oc1cccc2cccnc12)c1ccc(N2C(=O)C3C4CCC(C4)C3C2=O)cc1 (stereo not given),-6.8%,22.5%,-8.5%,18.4µM*,-2.3%,14.6µM*
COc1ccccc1NC(CC(=O)c1ccccc1)C(=O)OCC(=O)c1ccc(C)c(C)c1 (stereo not given),?,·,-9.4%,2.7%,2.06µM*,11.2%
CC(=O)Nc1ccc(N=Nc2ccccc2)cc1,?,·,-1.1%,?,10.3µM*,-5.8%
Cc1ccc(C)c(N2CCN(C(=O)C34CC5CC(C3)CC(n3nnc(C)n3)(C5)C4)CC2)c1,20.6µM*,-0.2%,-0.1%,5.3%,-11.1%,?
CC(C)C[C@H](NC(=O)N1CCn2c1nc1ccccc12)C(=O)NC1CCCCC1,0.1%,-2.2%,-6.7%,-11.8%,-0.5%,-2.7%
COc1ccc(/C=N/Nc2ccc([N+](=O)[O-])cc2)cc1Cn1cc([N+](=O)[O-])cn1,?,5.8%,-3.1%,-0.3%,?,12.8%
CCCCNC(=S)NNC(=O)CCn1nc(C)c(Br)c1C,-9.8%,14.0%,2.0%,8.2µM*,-2.6%,6.1%
Cc1cc(C)c(OCCN2CCCC2)c(Cl)c1,-17.5%,·,-4.0%,-2.1%,-8.4%,-0.4%
Cc1ccc(S(=O)(=O)n2cc(-c3ccccc3)c3ccccc32)cc1,?,22.7%,-5.7%,3.66µM*,8.0%,35.5%
SMILES,ELG1 repair inh,p53 reactivation,AT treatment,SW480 rerep,ELG1 genotox,MCF10A rereplic
CN(C)CC(CCC(CN(C)C)C(O)(c1ccccc1)c1ccccc1)C(O)(c1ccccc1)c1ccccc1 (stereo not given),18.3µM*,-8.4%,4.2%,?,-17.2%,20.6µM*
Oc1ccc(-c2nc3ccccc3s2)cc1,?,8.3%,2.1%,-1.5%,3.66µM*,-0.9%
Cc1ccc(S(=O)(=O)NCCC(=O)NCC(c2ccc(F)cc2)N2CCOCC2)cc1 (stereo not given),-0.2%,0.0%,4.3%,-11.2%,1.5%,-3.7%
COc1ccc(C(=O)c2ccc(N(C)C)cc2)c(OC)c1,?,-3.3%,-1.1%,4.47µM*,0.1%,2.24µM*
COc1ccc(C(=O)/C=C/c2ccc(O)cc2)c(O)c1C/C=C(\C)CCC=C(C)C,-0.8%,8.9%,21.0%,-8.8%,-4.0%,14.0%
Cc1ccc(S(=O)(=O)N(C(=O)c2ccncc2)c2ccc(OC(=O)c3ccncc3)c3ccccc23)c(C)c1,?,-16.5%,-5.2%,?,-30.2%,?
COc1cc(/C=C2\COC/C(=C\c3cc(OC)c(OC)c(OC)c3)C2=O)cc(OC)c1OC,?,-13.1%,?,?,-22.8%,?
O=S(=O)(Nc1ccc2c(c1)OCO2)c1cccs1,-0.9%,-4.0%,4.8%,2.1%,-1.8%,5.3%
CC(C)(C)C(=O)Nc1ccc(-c2cn3ccsc3n2)cc1,?,6.4%,6.7%,1.4%[9.22 µM],?,-19.6%
COc1ccc(S(=O)(=O)Nc2ccccc2C(=O)Nc2nc(-c3ccc(F)cc3)cs2)cc1OC,14.6µM*,7.3%,4.9%,?,-8.0%,?
CC1=CC(C)(C)Nc2ccc(Cc3ccc4c(c3)C(C)=CC(C)(C)N4)cc21,?,4.0%,0.5%,0.7%,-10.0%,29.1µM*
O=S(=O)(Nc1ccc(-c2nc3cccnc3s2)cc1)c1cc(F)ccc1F,?,13.2%,12.6µM*,17.8%,?,20.6µM*
Cc1ccc(C(=O)CSc2nnc3n2CCCCC3)s1,?,?,-1.0%,10.6%,?,0.2%
O=C(CCN1CCN(C(c2ccccc2)c2ccccc2)CC1)N/N=C/c1ccc(O)cc1O,2.0%,?,7.9%,12.8%,13.2%,17.7%
O=[N+]([O-])c1ccc(NN=Cc2cccc(O)c2)nc1,·,·,·,?,·,16.4µM*
COc1ccc(C(=O)NC(=C(Cl)Cl)S(=O)(=O)c2ccc(C)cc2)cc1,-0.1%,-42.2%,1.6%,13µM*,3.1%,10.3µM*
Cc1ccc(NS(=O)(=O)c2c(C)ccc3nsnc23)c([N+](=O)[O-])c1,-10.1%,6.8%,3.0%,-5.3%,-6.1%,7.6%
CN1CCc2c(sc(NC(=O)Cc3ccccc3)c2C(N)=O)C1,6.7%,·,1.0%,-1.0%,5.2%,1.2%
COc1ccc(N2CCN(S(=O)(=O)CCNC(=O)c3ccco3)CC2)cc1,6.0%,2.2%,-2.2%,-0.2%,-3.8%,-0.5%
Cc1cc(C(=O)N2CC=C(c3ccccc3)CC2)c2ccccc2n1,?,-3.6%,0.1%,1.3µM*,0.4%,?
CCCCc1nnc(NC(=O)c2oc3ccc(OC)cc3c2C)s1,?,12.5%,-0.2%,2.7%,8.7%,17.1%
